“And” between values parts separate entries of the source, which are not always exact repeats. Equal values may be shown once. The whole screen tested about 38,000 compounds, of which about 1,200 (3.2%) showed an effect of 50% or more. The median lay at about -58%. Many of the other results were omitted from the sample, so strong results are more common in it than they were.
System: Plasmodium falciparum
Experiment: Calibr Malaria Delayed Death Assay SOP
Assay type: functional, organism-based
Design: scale not given: in the data most compounds retested in dose-response had high values
Conditions: concentration 4.99e-06 (unit not given; other assays of the set use mol/L)

| Compound | Percent Effect [%] | Percent Effect (4.99 µM) |
| --- | --- | --- |
| CC1(c2ccccc2)CCC(=O)N(CCN2CCOCC2)C1 (configuration not stated) | -51.4 |  |
| COc1cc(N2C[C@@H]3COC[C@@H](Cc4nc(C)no4)[C@@H]3C2)ncn1 | -87.35 |  |
| CN(Cc1ccncc1)C1COC2(CCN(Cc3ccco3)CC2)C1.O=C(O)C(F)(F)F.O=C(O)C(F)(F)F.O=C(O)C(F)(F)F (configuration not stated) | -70.95 |  |
| Cc1cccc(CN2CC[C@@H]3[C@@H]2CCN3C(=O)c2cc(C)oc2C)n1.O=C(O)C(F)(F)F | -98.87 |  |
| FC(F)(F)c1n[nH]c2c1CN(CCc1ccccn1)CC2 | -42.86 |  |
| CC(=O)N1CCN(C(=O)NCCc2ccc(Cl)s2)CC1 | -108.8 |  |
| Cc1ccc(N(CCC#N)C(=O)CCc2cscn2)cc1C | -62.62 |  |
| CC1(c2ccccc2)CCCN(C(=O)c2ccn3nnnc3c2)C1 (configuration not stated) | -91.8 |  |
| CCN(C)CC(C)Cn1cnc(-c2ccccc2)c1C (configuration not stated) | -12.51 |  |
| O=C(CCN1CCc2[nH]nc(C(F)(F)F)c2C1)Nc1ccccc1 | -17.85 |  |
| CC(O)CN1CCc2[nH]nc(C(c3ccccc3)c3ccccc3)c2C1 (configuration not stated) | 40.85 |  |
| Cc1cc2c(c(-c3c[nH]c(C)n3)c1)OC(CN)C2 (configuration not stated) | 79.27 |  |
| Cc1ccc(C(=O)N2C[C@@H]3CCCO[C@@H]3[C@H](N(C)Cc3ccco3)C2)o1.O=C(O)C(F)(F)F | -32.67 |  |
| Cc1nccn1Cc1nnc(C2CCCN(Cc3ccncc3)C2)n1C (configuration not stated) | -18.97 |  |
| COc1cc(-c2cccc3c2OC(CN)C3)cc(OC)c1OC (configuration not stated) | 46.68 |  |
| CS(=O)(=O)c1cncnc1C1CCCNC1.Cl (configuration not stated) | -139 |  |
| Cc1n[nH]c(C)c1-c1cc(-c2ccc[nH]2)nc(N)c1C#N | -191.7 |  |
| CN(C)CCN(C)C(=O)Cc1ccc2c(c1)OCCO2.O=C(O)CC(O)(CC(=O)O)C(=O)O | -18.25 |  |
| CN(C)CC1CSCCCN1S(=O)(=O)c1ccc(C(F)(F)F)cc1 (configuration not stated) | 60.28 |  |
| CCCN1CCC(CNC(=O)C2(c3ccccc3)CCC2)C1 (configuration not stated) | 65.3 |  |
| CCc1ccc(C(=O)N2CC(C(=O)NC(C)C)C3(CCOCC3)C2)cc1 (configuration not stated) | -34.39 |  |
| CN(C)CC(C)(O)CNC(=O)Nc1sc2ccccc2c1Cl (configuration not stated) | 61 |  |
| CN(C)CC1CSCCCN1S(=O)(=O)Cc1cccc(F)c1 (configuration not stated) | 58.19 |  |
| COC[C@@]12CCO[C@@H]1CCN(C(=O)Cc1cccc(F)c1)C2 | -44.15 |  |
| COc1ccc(-c2cccc3c2OC(CN)C3)cc1F (configuration not stated) | 62.39 |  |
| O=C(CCc1ccco1)N1CCCN(Cc2cscn2)CC1 | -137.4 |  |

| Compound | Percent Effect [%] | Percent Effect (4.99 µM) |
| --- | --- | --- |
| CN(C)C(=O)N1C[C@@H]2CC[C@H](C1)N(C/C=C/c1ccc(F)cc1)C2 | 56.59 |  |
| CC1(c2ccccc2)CCCN(Cc2cncn2C2CC2)C1 (configuration not stated) | 67 |  |
| CCN1CCO[C@@H]2CN(C(=O)NCc3ccccc3)CC[C@@H]2C1 | -134.2 |  |
| O=S(=O)(NCC(O)c1ccc2c(c1)CCO2)c1ccccc1F (configuration not stated) | -109.3 |  |
| Cc1ccc(C(O)CNC(=O)NCc2c(C)cc(C)[nH]c2=O)cc1 (configuration not stated) | -76.06 |  |
| COc1ccc(N2CCN(Cc3noc(CC(C)C)n3)C(C)C2=O)cc1 (configuration not stated) | -89.75 |  |
| COc1cc(C)ccc1OCCC(=O)N1CCC(N2CC=CC2)C1 (configuration not stated) | -87.08 |  |
| Cc1cccc(C2CCCN(C(=O)c3ccncc3)C2)n1 (configuration not stated) | -31.2 |  |
| Cc1nccn1CCCN1CCCC(c2ccccc2)C1 (configuration not stated) | 77.62 |  |
| Cc1cccc(OC2CCN(S(=O)(=O)Cc3cccc(F)c3)CC2)n1 | -131.9 |  |
| CCc1nccn1C1CCCN(C(=O)c2cncn2-c2ccccc2)C1 (configuration not stated) |  | -131.8% and -127.1% |
| COCCCC1(C(=O)O)CCCN(C(=O)c2ccc(Cl)cc2F)C1 (configuration not stated) | -104.4 |  |
| O=C(c1cccc(F)c1)N1CC[C@@H]2CN(c3ncccn3)CCO[C@@H]2C1 | -63.21 |  |
| CS(=O)(=O)CCCNC(=O)Nc1sc2ccccc2c1Cl | -18.18 |  |
| CCC(NC(=O)C1CCN(C(C)C)CC1)c1cn2cccnc2n1 (configuration not stated) | -73.6 |  |
| CN(C)CCN1CCN(C)c2nc(-c3ccccc3)ncc2C1=O | -20.71 |  |
| CCCN1CCC(CNC(=O)C2(c3cccc(C)c3)CC2)C1 (configuration not stated) | -64.24 |  |
| O=C(C1CCCN(Cc2ccccc2)C1)N1CCc2sccc2C1 (configuration not stated) | 11.44 |  |
| CCC(=O)NC(c1ccc(C)cc1)c1cccc(S(C)(=O)=O)c1 (configuration not stated) | -119.8 |  |
| CCc1c(-c2ccccc2)nc2c(c(C)c(C)n2CCN(C)C)c1N | 66.32 |  |
| Cc1cnn(Cc2ccc(NC(=O)N3CCCC3)cc2)c1 | -108.6 |  |
| Cc1ccsc1C(O)CNC(=O)Cc1ccc(S(=O)(=O)C(C)C)cc1 (configuration not stated) | 0.3509 |  |
| O=C(O)C(F)(F)F.O=C(O)C(F)(F)F.O=C1N(Cc2cccnc2)CCC12CCCN(c1ncccn1)C2 (configuration not stated) | -131.5 |  |
| Cc1cc2c(c(-c3cncc(C(=O)N4CCCC4)n3)c1)OC(CN)C2 (configuration not stated) | 3.853 |  |
| OCCN1CCc2[nH]nc(C(c3ccccc3)c3ccccc3)c2C1 | 59.95 |  |
| CCCc1nc2c(c(C)c(C)n2CCN(C)C)c(N)c1CC | 89.53 |  |

| Compound | Percent Effect [%] | Percent Effect (4.99 µM) |
| --- | --- | --- |
| Cc1n[nH]c(C)c1-c1cc(-c2cccc(O)c2)nc(N)c1C#N | -75.89 |  |
| CN(C)CC1CSCCCN1C(=O)c1ccc(C(C)(C)C)cc1 (configuration not stated) | 0.9343 |  |
| CC1(c2ccccc2)CCCN(Cc2cncn2C2CCCC2)C1 (configuration not stated) | 90.6 |  |
| COc1cccc2ccn(CC(=O)NC(C)C)c12 | -78.35 |  |
| CS(=O)(=O)C1CCN(S(=O)(=O)Cc2cccc(F)c2)CC1 | -94.28 |  |
| COc1ccccc1CN(Cc1cccnc1)CC1CCCO1.O=C(O)CC(O)(CC(=O)O)C(=O)O (configuration not stated) | -1.656 |  |
| CS(=O)(=O)N1C[C@@H]2CC[C@H](C1)N(C/C=C/c1ccc(F)cc1)C2 | -47.28 |  |
| Cn1nc2c(cc1=O)CN(Cc1nc(N)c3ccccc3n1)CC2 | -169.7 |  |
| COC1CCN(C(=O)C2CCCC2)CC(=O)N(C)c2ccccc21 (configuration not stated) | -134 |  |
| Cn1ncnc1CNC(=O)N(CCCO)C1CCc2ccccc21 (configuration not stated) | -16.9 |  |
| COc1c(F)cc(-c2cccc3c2OC(CN)C3)cc1F (configuration not stated) | 35.23 |  |
| Cc1cc(C)c(CNC(=O)NCC2Cc3ccccc3O2)c(=O)[nH]1 (configuration not stated) | -144.1 |  |
| CCN1CCC(CNC(=O)C2(c3ccc(F)cc3)CC2)C1 (configuration not stated) | 28.54 |  |
| Cc1c(-c2ccccc2)nc2c(c(C)c(C)n2CCN(C)C)c1N | 79.27 |  |
| OCCCN1CCc2[nH]nc(C(c3ccccc3)c3ccccc3)c2C1 | 71.73 |  |
| COCCN1CCCC12CCN(Cc1cncn1C)CC2.O=C(O)C(F)(F)F.O=C(O)C(F)(F)F | -15.64 |  |
| Cn1cc(N2CC3(CCN(Cc4cccnc4)CC3)OCC2=O)cn1.O=C(O)C(F)(F)F.O=C(O)C(F)(F)F | -71.74 |  |
| O=C(Cc1ccccc1)C1CCCN(Cc2cncn2C2CCCC2)C1 (configuration not stated) | 56.54 |  |
| CC(=O)c1cccc(-c2c[nH]c(C)n2)c1 | -59.83 |  |
| CCNC(=O)c1c2c(N3CCN(C)CC3)ncnc2n2ccccc12 | -74.14 |  |
| CNC(=O)c1ccc2c(c1)C1(CCN(CC3CC3)CC1)C(=O)N2.O=C(O)C(F)(F)F | -45 |  |
| COCCN1CCC(CNC(=O)C2(c3ccccc3)CCC2)C1 (configuration not stated) | -3.533 |  |
| O=C(C1CCCN(Cc2cccnc2)C1)N1CCc2sccc2C1 (configuration not stated) | -120.1 |  |
| CCN(c1ccsc1C(=O)N1CCSCC1)S(=O)(=O)c1ccc(Cl)cc1 | -33.89 |  |
| Cc1ccc(C(=O)N(C)Cc2csc(C)n2)c(=O)[nH]1 | -148.4 |  |
| NCC1Cc2cccc(-c3ccc(O)c(F)c3)c2O1 (configuration not stated) | 82.73 |  |

| Compound | Percent Effect [%] | Percent Effect (4.99 µM) |
| --- | --- | --- |
| CS(=O)(=O)CCNC(=O)Nc1sc2ccccc2c1Cl | -106.1 |  |
| COc1cc(-c2cccc3c2OC(CN)C3)ccc1O (configuration not stated) | 37.76 |  |
| Cc1nc(-c2cccnc2)ncc1C(=O)N1CCCC(N(C)C)CC1 (configuration not stated) | -60.09 |  |
| CCc1c(C)sc2c1c(N)nc(=O)n2CCN(C)C | 14.15 |  |
| COc1ncc(CN2CCC3(CCCN(CC4CCCCC4)C3)C2)cn1 (configuration not stated) | -65.28 |  |
| CCOCCC(=O)N1CCN(CC(C)O)CC1 (configuration not stated) | -101.9 |  |
| CN(C)C(=O)CN1C[C@@H]2CC[C@H](C1)N(C/C=C/c1ccc(F)cc1)C2 | 41.87 |  |
| CN1CCC(c2cccc(Cc3ccc(C(F)(F)F)cc3)n2)CC1 | 50.24 |  |
| CCc1c(C)sc2c1c(N)nc(=O)n2CCCN(C)C | -156.5 |  |
| Fc1ccc(Cc2cccc(C3CCN(C4CCOCC4)CC3)n2)cc1 | 38.56 |  |
| CN1CCC(c2cccc(Cc3ccccc3)n2)CC1 | -0.8146 |  |
| Cc1ccc(CNCc2c(C(C)C)nn(C)c2N2CCOCC2)s1 | 43.54 |  |
| [O-][S+](CCN1CCc2[nH]nc(C(F)(F)F)c2C1)c1ccccc1 (configuration not stated) | -19.45 |  |
| CC1CN(C(=O)Nc2cc(C(F)(F)F)c[nH]c2=O)CC(C)(C)O1 (configuration not stated) | -36.51 |  |
| Cc1nc(-c2cccc(C(=O)O)c2)c[nH]1 | -344.9 |  |
| COCCn1cncc1CN1CCC(C(C)=O)(c2ccccc2)CC1 | -24.83 |  |
| Cc1cc(C)cc(C2(C(=O)NCC3CCN(CC(F)(F)F)C3)CC2)c1 (configuration not stated) | -75.87 |  |
| Cc1nccn1CCCN1CCC(c2nccn2CC2CCC2)CC1 | -43.9 |  |
| CN(C)CC1CSCCCN1S(=O)(=O)Cc1ccc(C(F)(F)F)cc1 (configuration not stated) | 9.215 |  |
| COCCn1cncc1CN1CCCC(C)(c2ccccc2)C1 (configuration not stated) | 61.23 |  |
| COc1cc(CN(CCCN(C)C)Cc2ccccn2)cc2c1OCO2.O=C(O)CC(O)(CC(=O)O)C(=O)O | 79.66 |  |
| CC(C)Cc1cc(-c2cc(-c3ccc[nH]3)nc(N)c2C#N)n[nH]1 | 60.25 |  |
| CCN1CCc2[nH]cnc2C12CCN(C(=O)CCc1cccs1)CC2 | -14.54 |  |
| Cc1ccc(-c2nc(CCNC(=O)C3CC(=O)N(C)C3)cs2)cc1 (configuration not stated) | -66.89 |  |
